# The panel holds about 83,000 compounds, 20% with a hit somewhere; the sample as a whole holds those more often.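 Growth was measured after 48 h exposure to one concentration of compound in 96-well plates. Values under 10 count as active.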 Activity calls are given as the source filed them.
# System: A498 renal
# Experiment: NCI-60 one-dose screen, 48 h (100 = growth as untreated, 0 = no growth, -100 = all killed)
# Details: 10 µM
row,SMILES,growth
1,Cc1ccc(F)cc1N/C=c1\s/c(=C(\C#N)C(=O)Nc2ccccc2)n(-c2ccccc2)c1=O,-16.7% (active)
2,COc1ccc([C@H]2C(C(=O)c3ccc(Cl)cc3)C3(N[C@@H]2c2ccccc2)C(=O)Nc2ccc(Cl)cc23)cc1 (some centres not stated),10.4% (inactive)
3,O=C1Nc2cc(-c3ccc(NC(=O)c4cccc([N+](=O)[O-])c4)cc3)ccc2/C1=C/c1ccc[nH]1,149% (inactive)
4,CCCn1c(=O)c2[nH]c(-c3ccc(OCc4nc5ccc(F)cc5[nH]4)cc3)nc2n(CCC)c1=O,-85.8% (active)
5,CCCS(=O)(=O)c1oc(-c2ccc(F)cc2)nc1S(=O)(=O)c1ccc(F)cc1,113% (inactive)
6,CCOC(=O)C1=C(N)N(c2ccc(Cl)cc2)C2=C(C(=O)CC(C)(C)C2)C1c1ccc(N2CCOCC2)cc1 (configuration not stated),119% (inactive)
7,COc1ccc2[nH]cc(/C=N/Nc3ccc(Br)cn3)c2c1,50.7% (inactive)
8,O/N=C(\CSc1nnc(-c2c[nH]c3ccccc23)n1-c1ccccc1)c1ccc(Cl)cc1,83.7% (inactive)
9,COc1ccc2[nH]c(O)c(N=NC(=O)COc3ccc(NC(=O)Nc4ccc(Cl)c(Cl)c4)cc3)c2c1,-1.89% (active)
10,C=C1CC[C@H](C(=C)C)[C@H]2C=C(C)C(=O)C3=C(C(=O)[C@@](C)(O)C3)[C@H]12,-93.2% (active)
11,O=S(=O)(Nc1ncccn1)c1ccc(-n2c(-c3ccccc3)nc(-c3ccccc3)c2-c2ccccc2)cc1,81.9% (inactive)
12,COc1cccc(/C=C2\N=C(C)N(CCc3ccc(S(N)(=O)=O)cc3)C2=O)c1,101% (inactive)

# Source: PubChem BioAssay (NCI)
